The source of these data is PubChem BioAssay (NCATS).

SMILES strings stand for the structures. Results filed as inconclusive are left out. Entries that show only a call come without a potency. The source made the active and inactive calls. Calls follow the shape of the dose curve; as a rule, active = well fitted inhibition curve with a large enough effect; inconclusive = small, poorly fitted or top-dose-only effect; inactive = no such curve, though single readings can be large or run the other way.
Potency is read from the fitted curve at half-maximal effect.

This assay in a line: qHTS Screen of the MIPE 4.0 Collection Against Ewings Sarcoma (RDES) (AID 1259252). Also: nearly all actives have a fitted effect of over 35% in size. The note with it: RD-ES Ewing sarcoma viability, CellTiter-Glo, 48 h; series mostly up to 45.8 µM. From the text: There is a large unmet medical need for treatments for Ewing sarcoma, a pediatric sarcoma. We sought to identify compounds that inhibited Ewing sarcoma cells in vitro with the goal to then test promising drugs in two drug combinations in vitro to look for synergistic drug combinations. Promising combinations would then proceed to additional validation, including in vivo testing.
Using the NCATS developed oncology compound library called the Mechanism of Interrogation Plate (MIPE), four Ewing sarcoma cell lines were evaluated (TC32, TC71, RDES, EW8). Compounds, in a 12-point titration series, were incubated with cells for 48 hours and the read out was cell viability (CellTiter-Glo from Promega). These initial experiments were used to select appropriate concentrations of each single agent for subsequent two-drug matrix combinations such that the concentrations in the matrices would span both activity and non-activity.
Cells, in the log phase of growth, were seeded in 5 uL of RPMI plus 5% FBS, […] L-glutamine, 100 U/ml penicillin and 100 ug/ml streptomycin into 1536-well solid-bottom white tissue culture treated Greiner Bio One Plates (789173-F) using a MultiDrop Combi (Thermofisher Scientific) dispenser and a small sterile cassette. One column was media alone to be used as a :"no cells" control. The plates were then covered with sterilized stainless steel gasketed lids from Kalypsys. After allowing cells to attach for 4 hours, 23 nL of test compound or control (negative control DMSO and positive control 9.2 uM Bortezomib-final) were added from a 1536-well polypropylene compound source plate to each well using a 1536 head pin tool from Kalypsys. Cells were then incubated for 48 hours at 37C, 95% relative humidity and 5% CO2. After 48 hours, plates were removed from the incubator and 3 uL of CellTiter-Glo (Promega) was added using an Aurora Flying Reagent Dispenser Bioraptor. Plates were incubated at room temperature for 10 minutes prior to reading the luminescence on the Viewlux (PerkinElmer). The relative luciferase units are used to calculate the percent activity using the activity of DMSO in the cells and no cells columns for normalization of no inhibition and full inhibition respectively.
(In general: Quantitative high-throughput screening tests each substance at several concentrations.)
As to `COC(c1ccccc1)(c1ccccc1)[C@H](Oc1nc(C)cc(C)n1)C(=O)O`, the Potency entry was “inactive”.

For the molecule `CC1(C)[C@H](C(=O)O)N2C(=O)C[C@H]2S1(=O)=O`, the Potency entry was “inactive”.

Regarding `CCOc1cc(N)c(Cl)cc1C(=O)NCC1CN(Cc2ccc(F)cc2)CCO1` (stereo not given), the Potency result was “inactive”.

As for `COc1cc(NCc2ccc3nc(N)nc(N)c3c2C)cc(OC)c1OC`, the Potency is 3.32 µM (active).

For `CC(C)NCC(O)c1ccc(NS(C)(=O)=O)cc1` (stereo not given), the Potency was 5.9 µM (active).

As for `O[C@@H](CNC[C@H](O)[C@H]1CCc2cc(F)ccc2O1)[C@@H]1CCc2cc(F)ccc2O1`, the Potency is 23.5 µM (active).

In the case of `COc1cccc(N(C)C(=S)Oc2ccc3c(c2)CCCC3)n1`, the Potency entry was “inactive”.

As for `CC(C)(C#N)c1cc(Cn2cncn2)cc(C(C)(C)C#N)c1`, the Potency result is “inactive”.

For `CCN(CC)CCn1c(=O)c(Cc2ccc(OC)cc2)nc2ccccc21`, the Potency result is “inactive”.

In the case of `NC(=O)c1cccc(N)c1`, the Potency result was “inactive”.

With `CC(C)(C)NC(=O)[C@H]1CC[C@H]2[C@@H]3CC[C@H]4NC(=O)C=C[C@]4(C)[C@H]3CC[C@]12C`, the Potency was 1.05 µM (active).

In the case of `N[C@@H](Cc1ccc(O)c(O)c1)C(=O)O`, the Potency result was “inactive”.

As to `O=C(NCC1CN(c2ccc(N3CCOCC3=O)cc2)C(=O)O1)c1ccc(Cl)s1` (stereo not given), the Potency entry was “inactive”.

On to `CC1=NN(c2ccccc2)C(=O)C1`, for which the Potency entry is “inactive”.

With `COc1cc(NS(=O)(=O)c2ccc(N)cc2)nc(OC)n1`, the Potency result is “inactive”.

For `N[C@@H](C(=O)N[C@@H]1C(=O)N2C(C(=O)O)=C(Cl)CS[C@H]12)c1ccccc1`, the Potency entry was “inactive”.

`COC(=O)Nc1nc2ccc(C(=O)c3ccccc3)cc2[nH]1`: the Potency is 0.662 µM (active).

With `CN(C)CCc1c[nH]c2ccc(CS(=O)(=O)N3CCCC3)cc12`, the Potency result was “inactive”.

On to `Cc1oc(=O)oc1CN1CCN(c2cc3c(cc2F)c(=O)c(C(=O)O)c2n3C(C)S2)CC1` (stereo not given), for which the Potency result is “inactive”.

In the case of `COc1ccc(C(=O)CC(=O)c2ccc(C(C)(C)C)cc2)cc1`, the Potency is 1.05 µM (active).

On to `NCCCC(O)(P(=O)(O)O)P(=O)(O)O`, for which the Potency entry was “inactive”.

Turning to `COc1ccc(-c2ccc3cc(C(=O)O)ccc3c2)cc1C12CC3CC(CC(C3)C1)C2`, the Potency was 2.09 µM (active).

As to `CCOCC(O)COc1ccc(NC(=O)CC[S+](C)C)cc1` (stereo not given), the Potency result was “inactive”.

As for `CC1=CC(=O)c2ccccc2C1=O`, the Potency was 18.7 µM (active).

For `NC(=O)c1cccnc1`, the Potency result is “inactive”.

Take `CCN[C@H]1C[C@H](C)S(=O)(=O)c2sc(S(N)(=O)=O)cc21`: the Potency result is “inactive”.

Consider `O=S(=O)(O)CCS`, for which the Potency entry was “inactive”.

`O=c1cc(O)c(Cl)c[nH]1`: the Potency entry was “inactive”.

In the case of `COc1cc([C@@H]2c3cc4c(cc3[C@H](O)[C@H]3COC(=O)[C@H]23)OCO4)cc(OC)c1OC`, the Potency result was “inactive”.

`C[C@]12C=CC(=O)C=C1CC[C@@H]1[C@@H]2C(=O)C[C@@]2(C)[C@H]1CC[C@]2(O)C(=O)CO`: the Potency entry is “inactive”.

Regarding `CNNCc1ccc(C(=O)NC(C)C)cc1`, the Potency entry was “inactive”.

Take `Cc1cccc(N(C)C(=S)Oc2ccc3ccccc3c2)c1`: the Potency entry was “inactive”.

As for `Nc1ccc(S(=O)(=O)Nc2ccccn2)cc1`, the Potency entry is “inactive”.

As for `Nc1[nH]c(=O)ncc1F`, the Potency entry was “inactive”.

`CCCc1nc(C)c2c(=O)[nH]c(-c3cc(S(=O)(=O)N4CCN(CC)CC4)ccc3OCC)nn12`: the Potency is 7.43 µM (active).

Take `CC1=C(C(=O)O)N2C(=O)[C@@H](NC(=O)C(N)c3ccccc3)[C@H]2SC1` (stereo not given in full): the Potency result is “inactive”.

`CN1CCN(c2c(F)cc3c(=O)c(C(=O)O)cn(CCF)c3c2F)CC1`: the Potency result was “inactive”.

Turning to `CCN1CCCC1CNC(=O)c1cc(S(N)(=O)=O)ccc1OC` (stereo not given), the Potency result was “inactive”.

With `O=C(O)c1cccnc1`, the Potency entry was “inactive”.

Consider `S=P(N1CC1)(N1CC1)N1CC1`, for which the Potency was 16.6 µM (active).
